An excerpt weighted towards active compounds, which were near 2.5% of everything screened.
aDG glyco up: alpha-DG glycosylation activation; actives 0.22% (n = 360,000); AID 624168; activation, % at 10 µM; Pro5-aDG cells, alpha-DG glycosylation AlphaScreen (IIH6); 0% Pro5, 100% B10-LARGE cell signal;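 active = activation of at least 8% versus controls, or a plate z-score of at least 8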;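 note: Pro5 are CHO cells carrying HIG-tagged alpha-DG that lacks glycosylation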
NPR2 activator: GC-B (human) receptor activation | P20594 | HEK293-GC-B cells, CNP EC30, cGMP TR-FRET; 0% at EC30 CNP, 100% saturating CNP | activation, % at 10 µM | actives 0.11% (n = 370,000) | AID 1920062;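 active = activation at 10 µM reaching about 35% in either raw or pattern-adjusted values, limit read from the data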
HSF1 activator: increases HSF-1 driven luciferase reporter signal; NIH3T3-HGL HSF-1 luciferase reporter, MG132, 8 h; 100% = twice DMSO control signal; activation, % at 9 µM; actives 1.7% (n = 300,000);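 active = mean replicate activation of at least 50% with a set share of replicates each reaching 50%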;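 note: 0% = median of the neutral control wells and 100% = twice that signal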
DYRK1A inh: Dyrk1A (rat) kinase inhibition; AID 504441; ADP-Glo luminescence, NFATc1 peptide; actives 0.43% (n = 310,000); inhibition, % at 12.5 µM; in the data active = inhibition above about 50%;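 note: plate controls were vehicle with enzyme for no effect and no enzyme for full effect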
NPR1 activator: GC-A (human) enzyme activation | P16066 | HEK293 GC-A cells, cGMP TR-FRET, EC30 ANP; 0% at EC30 ANP, 100% saturating ANP | activation, % at 10 µM | actives 0.14% (n = 370,000) | AID 1671463; in the data active = activation above about 40%
HSF1 inhib: HSF1 inhibition. NIH3T3-HGL HSE-luciferase, MG132-induced, luminescence 8 h; stronger effect = lower value. activity change, negative = inhibition, % at 7.5 µM (by protocol). actives 0.77% (n = 300,000). AID 2098;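 active = more than half of replicate wells show activity change below -50%, luminescence cut by over half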;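 note: luciferase reports HSF-1 transcriptional activity via heat shock element; 0% = median of DMSO wells and -100% = zero luminescence signal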
The depositor's hits bear a star; ? = inconclusive; . = not tested or not shown.

SMILES	aDG glyco up	NPR2 activator	HSF1 activator	DYRK1A inh	NPR1 activator	HSF1 inhib
COc1ccc(NC(=O)c2cc3cc(OC)ccc3oc2=N)cc1	0	2	-60	4	6	-53*
CC(C)CNC(=O)CSc1nc(-c2cccs2)cc(C(F)(F)F)n1	1	-6	11	0	-3	-4
CC(C)(C)NC(=O)COC(=O)c1nsc(Cl)c1Cl	0	-4	-35	-3	0	-18
COc1ccc(NC(=O)c2cc3ccccc3oc2=O)cc1	0	3	.	.	1	.
COc1ccc(CC(=O)Nc2cc(C)on2)cc1	0	0	-93	3	2	-91*
COc1ccc(C(C)(O)c2nc(-c3ccc(OC)c(OC)c3)cs2)cc1 (stereo unspecified)	0	3	.	.	3	.
COc1cccc(OC)c1C(=O)Nc1c(C)n(C)n(-c2ccccc2)c1=O	0	10	-1	.	3	0
O=C(CCl)Nc1cccc(Oc2ccccc2)c1	0	-4	74*	2	3	37
O=C(NC1CCCC1)C(c1ccncc1)N(Cc1ccco1)C(=O)c1ccc(-c2ccccc2)[nH]1 (stereo unspecified)	0	2	122*	7	-2	114
CC1(C(=O)NCCCNc2ncc(C(F)(F)F)cc2Cl)C=CC2(CCCCC2)N1C(=O)c1ccccc1 (stereo unspecified)	.	.	-77	.	.	-69*
COc1cc(C(=O)Nc2ccc3c(c2)OCO3)ccc1OCc1c(C)noc1C	0	1	-13	8	3	-6
CC1(C)Cc2c(sc(NC(=O)C(=O)NCC3CCCO3)c2C(N)=O)CO1 (stereo unspecified)	0	-2	-19	.	-1	-5
O=C(Nc1ccccc1O)c1cccc(S(=O)(=O)Nc2ccccc2O)c1	0	1	123*	3	4	79
CC(=O)N(C1=C(O)c2ccccc2C(=O)C1=O)C1CCCCC1	0	-4	10	2	1	0
Cc1cccc(C(=O)Oc2ccc(/C=N/NC(=O)c3ccccc3O)cc2)c1	0	6	55*	-3	1	53
Cc1ccc(N2C(=O)N(CC(=O)NC(N)=O)C(=O)C2C)cc1 (stereo unspecified)	0	2	-75	-3	3	-69*
Clc1ccc(-n2ncc3c(NCCN4CCOCC4)ncnc32)cc1	0	-3	-58	9	17	-54*
Cc1ccn2c(=O)nc(SCC(=O)N3N=C(c4cccs4)CC3c3ccc(F)cc3)nc2c1 (stereo unspecified)	0	-3	16	7	-4	3
O=S(=O)(Nc1nc2ccccc2nc1Cl)c1ccc(Br)cc1	0	-1	-64	3	-3	-54*
COc1ccc2oc(C(=O)NCCc3ccccc3)c(C)c2c1	0	-2	-44	17	-1	-35
O=C(C1CCCN1S(=O)(=O)c1ccc(Cl)s1)N1CCc2ccccc2C1 (stereo unspecified)	.	-9	.	.	-4	.
O=C1CC(NNc2ccccc2)C(=O)N1c1ccccc1 (stereo unspecified)	0	-5	63*	-10	4	15
Cc1cc(C)c(S(=O)(=O)NCc2ccncc2)c(C)c1	6.3*	0	-8	-5	2	-9
C(=N\Nc1nc(-c2ccccn2)nc2ccccc12)/c1ccccc1	.	.	160*	.	.	111
CCCCc1ccc(NC(=O)CSc2nc3ncccc3[nH]2)cc1	3	2	8	-2	-3	8
SMILES	aDG glyco up	NPR2 activator	HSF1 activator	DYRK1A inh	NPR1 activator	HSF1 inhib
O=C(CSc1nc2ccccc2[nH]1)Nc1ccc(F)c(F)c1	1	-5	-71	3	-6	-61*
Clc1ccc(-n2ncc3c(N4CCCCCC4)ncnc32)cc1	0	0	-90	-6	8	-89*
COc1ccc(/C=N/N2CCN(C3c4ccccc4-c4ccccc43)CC2)cc1O	0	-7	?	-2	-6	26
CC(=O)c1cnn(-c2c(Cl)cc(Cl)cc2Cl)c1C	0	5	-64	1	2	-59*
COc1ccc(CCCC(=O)N/N=C/c2cccc(OC)c2O)cc1C	0	5	11	-5	1	0
Brc1ccc(-c2nnc(-c3ccco3)o2)cc1	0	-19	63*	-3	-14	43
CCCCCN(C(=O)CCC(=O)OCC(=O)c1ccc(C(C)(C)C)cc1)c1c(N)n(CCCC)c(=O)[nH]c1=O	1	-9	76*	-5	0	25
COc1ccc(OCc2cccc(C(=O)O)c2)cc1	0	-10	-91	-4	1	-90*
CCCCN(CC)C(=S)Nc1ccc2nc(N3CCN(C)CC3)cc(C)c2c1	0	5	-55	9	3	-56*
CCC(c1nnnn1Cc1ccco1)N(Cc1ccccc1OC)Cc1cc2cc(C)ccc2[nH]c1=O (stereo unspecified)	0	-3	89*	-10	-11	88
N#Cc1cccc(NCC(=O)Nc2ccc3c(c2)OCCO3)c1	0	-1	68*	-3	5	36
CCOC(=O)CSc1ncc(-c2ccccc2)cn1	0	-7	-1	-1	-1	2
Cc1ccc(-n2ncc3c(N4CCN(c5ccccc5)CC4)ncnc32)c(C)c1	0	-2	-29	-7	6	-23
CC(=O)Nc1cccc(NC(=O)COc2ccc3c(c2)OCO3)c1	0	4	56*	38	-3	26
COC(=O)N/N=C/c1cc(C)n(-c2cccc3ccccc23)c1C	0	-2	1	-1	-3	5
Cc1nc(NCCc2ccccc2)c2nnn(Cc3ccccc3)c2n1	0	-5	-10	.	-5	0
Cc1cc(=O)c2ccccc2n1CC(=O)NCc1ccccc1	1	0	-4	-7	2	-3
CCC(C)(C)NC(=O)c1cc(C(=O)OC)cc([N+](=O)[O-])c1	0	1	-10	-4	3	-9
COc1ccc2cc(/C=N/NC(=O)CN(c3ccccc3)S(=O)(=O)c3ccccc3)c(Cl)nc2c1	.	.	8	.	.	2
Cc1cccc(NCc2nc3ccccc3n2C)c1	0	-2	-11	.	-7	13
CC1=C(C(=O)OC(C)C)C(C2CC=CCC2)NC(=O)N1 (stereo unspecified)	0	-9	49	2	-2	24
CCOc1ccc(OCCC(=O)OCC(=O)Nc2cc(OCC)c(N3CCOCC3)cc2OCC)cc1	0	4	111*	-5	3	85

High-throughput results (PubChem)
